Test results reported in PubChem BioAssay (NCATS).
Records with an inconclusive call do not appear. Activity calls are given as the source filed them. Calls come from the whole dose curve; as a rule, active = well fitted curve in the direction sought with a large enough effect; inconclusive = small, poorly fitted or top-dose-only effect, or another doubt; inactive = no such curve, though single readings can be large; an effect the other way counts as inactive or inconclusive.

Molecular target: Nuclear receptor subfamily 1 group I member 3 (Homo sapiens) (UniProt Q14994)
Assay: Primary qHTS for agonist of constitutive androstane receptor (CAR) against the NCATS DSHEA and TCM libraries (AID 1794839);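 note: HepG2 cells expressing human CAR with a CYP2B6 reporter plus PK11195 antagonist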
Conditions: CAR agonist reporter cells, qHTS luminescence, CAR antagonist co-added at 0.75 µM; series mostly up to 22 µM
In short: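 HepG2-CYP2B6-hCAR cells (2,500/well) were attached for 5 h, then treated for 24 h at 37 °C with compounds plus 0.75 µM PK11195. Luciferase luminescence (ONE-Glo) was read, with CellTiter-Fluor viability (Ex/Em 405/540 nm).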

Chain of Nuclear receptor subfamily 1 group I member 3 (Homo sapiens) (Q14994 whole entry, looked up): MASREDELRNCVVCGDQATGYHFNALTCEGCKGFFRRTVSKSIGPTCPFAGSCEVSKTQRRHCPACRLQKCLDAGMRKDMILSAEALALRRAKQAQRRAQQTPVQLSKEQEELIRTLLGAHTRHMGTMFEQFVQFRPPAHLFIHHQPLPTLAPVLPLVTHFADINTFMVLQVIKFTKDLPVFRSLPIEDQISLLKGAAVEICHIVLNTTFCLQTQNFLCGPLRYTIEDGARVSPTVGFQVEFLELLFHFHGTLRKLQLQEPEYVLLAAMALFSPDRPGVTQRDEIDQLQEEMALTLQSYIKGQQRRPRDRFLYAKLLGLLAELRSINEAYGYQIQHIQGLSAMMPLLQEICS

| SMILES | outcome |
| --- | --- |
| OC[C@H]1O[C@@H](OC[C@H]2O[C@@H](OC/C=C/c3ccccc3)[C@H](O)[C@@H](O)[C@@H]2O)[C@@H](O)[C@@H]1O | inactive |
| CC(C)=CCC(O)/C(C)=C/CO[C@@H]1O[C@H](CO)[C@@H](O)[C@H](O)[C@H]1O (some centres not stated) | inactive |
| CC1CC[C@]2(C(=O)O)CC[C@]3(C(=O)O)C(=CCC4[C@@]5(C)CC[C@H](OC6OC(C)C(O)C(OC7OC(CO)C(O)C(O)C7O)C6O)C(C)(C)C5CC[C@]43C)C2C1C (some centres not stated) | inactive |
| CC(C)=CCC[C@](C)(O[C@@H]1O[C@H](CO[C@@H]2O[C@H](CO)[C@@H](O)[C@H](O)[C@H]2O)[C@@H](O)[C@H](O)[C@H]1O)C1CC[C@]2(C)[C@@H]1[C@H](O)CC1[C@@]3(C)CC[C@H](O[C@@H]4O[C@H](CO)[C@@H](O)[C@H](O)[C@H]4O[C@@H]4O[C@H](CO)[C@@H](O)[C@H](O)[C@H]4O)C(C)(C)[C@@H]3CC[C@]12C (some centres not stated) | inactive |
| CC(C)=CCC[C@](C)(O)[C@H]1CC[C@]2(C)[C@@H]1[C@H](O)CC1[C@@]3(C)CC[C@H](O)C(C)(C)[C@@H]3[C@@H](O[C@@H]3O[C@H](CO)[C@@H](O)[C@H](O)[C@H]3O[C@@H]3O[C@H](CO)[C@@H](O)[C@H](O)[C@H]3O)C[C@]12C (some centres not stated) | inactive |
| C[C@@]12CC[C@@H]3[C@@](CC[C@H]4[C@@]3(C)CCC[C@@]4(C)C(=O)O)(CC1=O)C2 | inactive |

System: not listed separately
Assay: HepG2 viability counterscreen (readout 2: ATP content) against the NCATS DSHEA and TCM libraries (AID 1794840);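 note: HepG2 cells exposed to substances for about 24 h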
Conditions: ATP content luminescence; series mostly up to 15.1 µM
In short: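 HepG2 cells (1,000 cells/well) attached ~4 h, then treated ~24 h at 37C with substances. Protease activity read by GF-AFC (25 uM final, 30 min, Ex/Em 380/510 nm); ATP content then by CellTiter-Glo luminescence.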

| SMILES | outcome |
| --- | --- |
| OC[C@H]1O[C@@H](OC[C@H]2O[C@@H](OC/C=C/c3ccccc3)[C@H](O)[C@@H](O)[C@@H]2O)[C@@H](O)[C@@H]1O | inactive |
| CC(C)=CCC(O)/C(C)=C/CO[C@@H]1O[C@H](CO)[C@@H](O)[C@H](O)[C@H]1O (some centres not stated) | inactive |
| CC1CC[C@]2(C(=O)O)CC[C@]3(C(=O)O)C(=CCC4[C@@]5(C)CC[C@H](OC6OC(C)C(O)C(OC7OC(CO)C(O)C(O)C7O)C6O)C(C)(C)C5CC[C@]43C)C2C1C (some centres not stated) | inactive |
| CC(C)=CCC[C@](C)(O[C@@H]1O[C@H](CO[C@@H]2O[C@H](CO)[C@@H](O)[C@H](O)[C@H]2O)[C@@H](O)[C@H](O)[C@H]1O)C1CC[C@]2(C)[C@@H]1[C@H](O)CC1[C@@]3(C)CC[C@H](O[C@@H]4O[C@H](CO)[C@@H](O)[C@H](O)[C@H]4O[C@@H]4O[C@H](CO)[C@@H](O)[C@H](O)[C@H]4O)C(C)(C)[C@@H]3CC[C@]12C (some centres not stated) | inactive |
| CC(C)=CCC[C@](C)(O)[C@H]1CC[C@]2(C)[C@@H]1[C@H](O)CC1[C@@]3(C)CC[C@H](O)C(C)(C)[C@@H]3[C@@H](O[C@@H]3O[C@H](CO)[C@@H](O)[C@H](O)[C@H]3O[C@@H]3O[C@H](CO)[C@@H](O)[C@H](O)[C@H]3O)C[C@]12C (some centres not stated) | inactive |
| C[C@@]12CC[C@@H]3[C@@](CC[C@H]4[C@@]3(C)CCC[C@@]4(C)C(=O)O)(CC1=O)C2 | inactive |
